Screens from PubChem.
Shown are actives, neighbours in structure and some others; about 11% of the full set was active somewhere.
HEK293 tox: cytotoxic compounds in HEK 293 cells. HEK 293 viability, ATP luminescence (CellTiter-Glo), 48-72 h. Potency, µM (series often up to 115 µM), hits mostly inhibitors. 94,000 tested, 6.6% active. AID 1345083; also: nearly all actives have a fitted effect of over 60% in size
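Cytotoxicity was scored by loss of ATP-coupled luminescence (CellTiter-Glo) in HEK 293 cells. Compound treatment ran 48 or 72 hr at 37 degree Celsius, 5% CO2, 95% humidity.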
NPR1 antag: blocks ANP-stimulated signaling of human Npr1 receptor. HEK293 hNpr1 GloSensor cGMP, ANP-stimulated luminescence. 76,000 tested, 1.6% active. P16066. Potency, µM (titrated, usually from 46.3 µM), actives largely listed as inhibitors; calls by dose curve; also: nearly all actives have a fitted effect of over 60% in size
Target sequence (P16066 whole entry, looked up): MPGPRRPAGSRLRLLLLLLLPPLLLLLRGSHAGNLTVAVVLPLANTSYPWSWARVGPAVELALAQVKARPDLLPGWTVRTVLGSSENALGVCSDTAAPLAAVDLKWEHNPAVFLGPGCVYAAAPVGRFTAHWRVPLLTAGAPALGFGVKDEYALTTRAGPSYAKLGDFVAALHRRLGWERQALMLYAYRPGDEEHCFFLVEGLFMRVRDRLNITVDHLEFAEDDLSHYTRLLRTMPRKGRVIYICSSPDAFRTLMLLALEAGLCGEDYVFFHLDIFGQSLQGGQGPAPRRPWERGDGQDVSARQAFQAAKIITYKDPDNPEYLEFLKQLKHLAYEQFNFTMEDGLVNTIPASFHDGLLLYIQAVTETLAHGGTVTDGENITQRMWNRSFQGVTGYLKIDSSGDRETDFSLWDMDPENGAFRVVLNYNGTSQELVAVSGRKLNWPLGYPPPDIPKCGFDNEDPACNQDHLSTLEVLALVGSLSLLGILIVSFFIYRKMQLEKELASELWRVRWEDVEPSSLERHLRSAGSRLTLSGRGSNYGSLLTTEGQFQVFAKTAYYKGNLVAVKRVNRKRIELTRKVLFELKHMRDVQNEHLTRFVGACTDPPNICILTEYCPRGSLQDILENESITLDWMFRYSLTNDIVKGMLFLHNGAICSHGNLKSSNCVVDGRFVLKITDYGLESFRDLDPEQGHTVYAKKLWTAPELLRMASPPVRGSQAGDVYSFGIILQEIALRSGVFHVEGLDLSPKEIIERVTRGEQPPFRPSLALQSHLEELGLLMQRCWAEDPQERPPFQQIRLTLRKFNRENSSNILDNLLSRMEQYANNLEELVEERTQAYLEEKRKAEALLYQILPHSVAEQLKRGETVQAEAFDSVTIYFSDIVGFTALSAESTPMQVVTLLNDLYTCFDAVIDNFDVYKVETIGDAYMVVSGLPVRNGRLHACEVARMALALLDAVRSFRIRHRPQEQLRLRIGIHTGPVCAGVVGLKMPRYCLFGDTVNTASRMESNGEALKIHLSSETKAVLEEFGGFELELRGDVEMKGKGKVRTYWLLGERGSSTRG
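HEK293 cells stably expressing human Npr1 and cGMP GloSensor pGS-40F, loaded 2 h with 2% GloSensor reagent, given compound 30 min at room temperature. Luminescence read before and 20 min after 0.1 nM hNppA.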
FLuc inh: Photinus pyralis luciferase inhibition. purified P. pyralis luciferase, luminescence, biochemical. Potency, µM (highest dose often 115 µM), actives largely listed as inhibitors. 76,000 tested, 2.5% active. P08659; also: nearly all actives have a fitted effect of over 65% in size
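Luminescence read by CCD imaging after purified firefly luciferase (10nM final) was added to substrate buffer holding 10uM D-luciferin and 10uM ATP, pH 7.5, pre-dosed with compound.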
3T3 cytotox: NIH 3T3 cell cytotoxicity; NIH 3T3 viability, CellTiter-Glo ATP luminescence, 48-72 h; Potency, µM (highest dose often 96.7 µM), actives largely listed as inhibitors; 94,000 tested, 4.3% active; also: nearly all actives have a fitted effect of over 55% in size
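Mouse fibroblast NIH 3T3 cells, 400 per well, received compound via pintool and were incubated for 48 or 72 hr prior to CellTiter-Glo ATP luminescence measurement.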
Large screens that a line does not name were inactive. Unless noted, calls follow the shape of the dose curve; as a rule, active = well fitted curve in the direction sought with a large enough effect; inconclusive = small, poorly fitted or top-dose-only effect, or another doubt; inactive = no such curve, though single readings can be large; an effect the other way counts as inactive or inconclusive.

COCCCNC(=O)c1cc(C2CC2)nc2onc(C3CCCNC3)c12 (stereo not given)	none (no result: NPR1 antag, FLuc inh)
COc1ccccc1-n1c(=O)c(C(=O)N2CCOCC2)nc2cccnc21	none (no result: NPR1 antag, FLuc inh)
CSc1ccc(-c2cccc(C(=O)NCCNC(=O)c3ccccc3C)c2)cc1	HEK293 tox 25.1µM (no result: NPR1 antag, FLuc inh)
Cc1nn(-c2ccccc2)c2c1C(C)N(CC1CN(C(=O)c3ccc(C(F)(F)F)cc3)C1)C2=O (stereo not given)	none (no result: NPR1 antag, FLuc inh)
Cc1ccc(C(=O)N2CCN(c3nccc(Nc4ccccc4Cl)n3)CC2)cc1	HEK293 tox 22.4µM, 3T3 cytotox inconclusive (no result: NPR1 antag, FLuc inh)
Cc1cccc(C(=O)N2CCc3[nH]nc(C(=O)NCCCc4ccccc4)c3C2)c1	HEK293 tox inconclusive, 3T3 cytotox inconclusive
CCOC(=O)[C@@H]1CN(C(=O)c2cccc(C#N)c2)[C@H]2c3ccccc3O[C@@H]12	HEK293 tox inconclusive (no result: NPR1 antag, FLuc inh)
COc1ccc(-c2ccc3ncc(Nc4cnccn4)n3n2)cc1OC	HEK293 tox inconclusive, 3T3 cytotox 25µM
O=C(c1ccncc1)N1CCC2(CC1)N=C(c1ccccc1)NO2	none
O=c1[nH]c(C2CCCN(Cc3ccc(C(F)(F)F)cc3)C2)nn1-c1ccc(Cl)cc1 (stereo not given)	none
CC(=O)N1CCC(c2nn(-c3ccc(F)cc3)c(=O)[nH]2)CC1	none
COCc1ccc2c(c1)c(OC(C)(C)C(=O)Nc1cc(C)nn1C)nn2Cc1cccnc1	3T3 cytotox 39.8µM
Cc1ccc(-c2[nH]ncc2CN2CCN(c3ccc(Cl)cn3)CC2)cc1C	HEK293 tox 35µM, 3T3 cytotox inconclusive
COc1ccccc1CC(=O)N1CCC2(CC1)N=C(c1ccc(C)cc1)NO2	HEK293 tox inconclusive, 3T3 cytotox inconclusive
O=C(CCc1ccccc1)N1CCC(c2n[nH]c(=O)n2-c2ccccc2)CC1	3T3 cytotox inconclusive
COc1ccc(-c2cc(C[C@H]3CNCC[C@H]3CC(=O)NCc3ccc4c(c3)OCO4)no2)cc1	HEK293 tox inconclusive, 3T3 cytotox 79µM
COCCNC(=O)c1ccc2oc(-c3ccncc3Cl)nc2c1	HEK293 tox inconclusive (no result: NPR1 antag, FLuc inh)
COc1ccc(-c2ccc(C(=O)NCc3cccnc3)cc2)nn1	3T3 cytotox 8.91µM (no result: NPR1 antag, FLuc inh)
COc1ccc(C(=O)Nc2ccc([C@H]3OCC(=O)N(C(C)C)[C@@H]3CO)cc2)cc1	HEK293 tox inconclusive, FLuc inh 25µM, 3T3 cytotox inconclusive
CNC(=O)N1CCO[C@@H](COc2ccccn2)[C@@H]1c1ccccc1	none (no result: NPR1 antag, FLuc inh)
OC[C@@H]1CN(c2ccc(-c3nc(-c4cccc(C(F)(F)F)c4)no3)cn2)C[C@H]1CO	HEK293 tox inconclusive
COc1cccc(CN2CCc3c(cc(C(=O)Nc4ccccc4OC)n3C)C2)c1	HEK293 tox 39.8µM, FLuc inh 15.8µM, 3T3 cytotox inconclusive
NCc1cccc(-c2cc(C(F)(F)F)ccc2Cl)c1	HEK293 tox 71µM, 3T3 cytotox inconclusive (no result: NPR1 antag, FLuc inh)
c1cc(-c2cc(-c3cn[nH]c3)c3cncn3c2)cc(N2CCOCC2)c1	HEK293 tox inconclusive, 3T3 cytotox 25.1µM
CCOC(=O)c1ccc(NC(=O)N2Cc3[nH]cnc3C[C@H]2c2nc(-c3ccc(OC(F)(F)F)cc3)no2)cc1	HEK293 tox inconclusive, FLuc inh inconclusive, 3T3 cytotox 25.1µM
O=C(c1ccc(Cl)nc1)N1CCC(c2nn(-c3ccc(Cl)cc3)c(=O)[nH]2)CC1	none
O=C(Nc1cccc(Cl)c1)C1CCc2sc(C(=O)N3CCCC3)cc2C1 (stereo not given)	HEK293 tox 39.8µM, NPR1 antag inconclusive, 3T3 cytotox 28.2µM
O=C(Cc1cccs1)N1CCCN(CCc2ccccc2)c2ccccc21	HEK293 tox inconclusive, 3T3 cytotox 32µM
CSCC(=O)N[C@H]1CCN2C(=O)N(c3ccc(C(C)C)cc3)C(=O)[C@@H]2C1	FLuc inh 32µM
CN(C)C[C@@H]1CN(S(C)(=O)=O)C[C@H]1NC(=O)c1ccc(Cl)cc1	none
Cc1cccc(N2CCN(C(=O)c3ccc4c(c3)C(O)CCCCCN4C)CC2)c1 (stereo not given)	HEK293 tox inconclusive, 3T3 cytotox inconclusive
CC(C)(C)CC(=O)Nc1cnc(-c2ccc(Cl)cc2)nc1	HEK293 tox 45µM, NPR1 antag 3.5µM, FLuc inh 0.28µM, 3T3 cytotox 40µM
Cc1ccc(C(=O)N2CCc3nc(C(C)C)nc(-c4ccc(Cl)cc4)c3CC2)cc1	HEK293 tox 79µM, 3T3 cytotox inconclusive (no result: NPR1 antag, FLuc inh)
O=C(NCc1ccccc1)C1COC2(CCN(C(=O)c3cccs3)CC2)N1C(=O)c1ccccc1 (stereo not given)	HEK293 tox inconclusive
O=[S+]([O-])(NC1CCN(c2ccnc3ccnn23)C1)c1cccs1 (stereo not given)	HEK293 tox 71µM, 3T3 cytotox inconclusive (no result: NPR1 antag, FLuc inh)
CCOC(=O)[C@H]1[C@@H](O)C(=O)N(Cc2ccccc2)C12CCN(C(=O)CC(C)(C)C)CC2	HEK293 tox inconclusive, 3T3 cytotox 22µM (no result: NPR1 antag, FLuc inh)
COC(=O)CNC(=O)c1cc(-c2cccc(C(F)(F)F)c2)nc2c1cnn2C	3T3 cytotox inconclusive (no result: NPR1 antag, FLuc inh)
COCCn1c(=O)c(C(=O)N2CCN(C(=O)c3ccccc3Cl)CC2)nc2cccnc21	none (no result: NPR1 antag, FLuc inh)
CC(C)CNC(=O)c1ccc2oc(-c3cccnc3)nc2c1	none (no result: NPR1 antag, FLuc inh)
c1cc(-c2noc([C@@H]3CCCN3Cc3ncc[nH]3)n2)cc(N2CCCC2)n1	HEK293 tox 100µM, 3T3 cytotox inconclusive
CN(CCc1noc(C2CC2)n1)C(=O)C1CC(=O)N(C(C)(C)C)C1 (stereo not given)	none
O=C(NCCNC(=O)c1ccc(-c2cncnc2)cc1)c1ccc(Cl)cc1	none (no result: NPR1 antag, FLuc inh)
Cc1cccc(N2CCN(C(=O)c3ccc4c(c3)N(C)C3CCCCN3C4=O)CC2)c1 (stereo not given)	HEK293 tox 32µM, 3T3 cytotox inconclusive
COCCN(CC1CC1)C(=O)c1ccc2nc(-c3ccc(F)cc3)cn2c1	HEK293 tox inconclusive
Fc1ccccc1CN1CCNc2cnc(OCc3cccnc3)cc2C1	HEK293 tox inconclusive
CCOC(=O)[C@H]1C[C@]2(CCCCN(CCOC)C2=O)N(C(=O)CC(C)C)[C@H]1c1ccco1	HEK293 tox inconclusive (no result: NPR1 antag, FLuc inh)
Cc1ncc(CN2CCCC2C(=O)Nc2ccc(-c3cccc(F)c3)cc2)n1C (stereo not given)	HEK293 tox 20µM, 3T3 cytotox inconclusive
Cc1noc(-c2ccc(OC(F)(F)F)cc2)c1C(=O)NCCC(c1ccccc1)c1ccccc1	HEK293 tox 35.5µM, 3T3 cytotox inconclusive
COc1ccccc1Nc1ccnc(N2CCC(N[S+](=O)([O-])c3ccccc3)CC2)n1	HEK293 tox 32µM, 3T3 cytotox 32µM (no result: NPR1 antag, FLuc inh)
c1cc(N2CCOCC2)ncc1-c1noc([C@@H]2CCCN2)n1	FLuc inh 56µM
